Measured values from PMC13494018.
Values without a mark were called inactive. How the calls were made is not given here.

B1: design_603_0b98da89-d791-4423-9b2d-fd1b7292da18_2081_dldesign_0_cycle1_af2pred (protein)
chain: AEEAEKKVKELAKKAEEAFRRAREAGAKAVEKDPSVAKRASELVHQAAQYRAEAKAAKDPEEAKEALKKAEKAREELEKLAKA
B2: design_603_0b98da89-d791-4423-9b2d-fd1b7292da18_768_dldesign_0_cycle1_af2pred (protein)
chain: KAFQAYNSSKALADNNVAVAKKLAEKGKLEEAEKAAKEGLERLKARAERLKGDPEAYKAAMKALEEYEKRAKEVVEEGKKAK
B3: design_603_0b98da89-d791-4423-9b2d-fd1b7292da18_573_dldesign_0_cycle1_af2pred (protein)
chain: EELLKGAEEIKKKAEEVVKEIKKINPKLGEEAEKELKEAEKEGKKETPAVYIQKMQEALTYAKSLLIKAKKE
B4: design_603_0b98da89-d791-4423-9b2d-fd1b7292da18_1943_dldesign_0_cycle1_af2pred (protein)
chain: PPADELLALADKKAEEVEKKIEEAAEYGKKSGDKEKALKLIDEVLKEAEKEAEELIAKPETRAAGVILRNEAEVMAKNAKEKLLK
B5: design_603_0b98da89-d791-4423-9b2d-fd1b7292da18_2191_dldesign_0_cycle1_af2pred (protein)
chain: MEEAKKKAEELIKRAKEHVEKARKIAKEGGSTMEAMLHILEAEADAREALKIGEKYPELKEMAEEAKEYVKKTRKEIKAILKA
B6: design_603_0b98da89-d791-4423-9b2d-fd1b7292da18_1135_dldesign_0_cycle1_af2pred (protein)
chain: SEELKELAKAVLEEFSKKVHELYELAAEKDKETSKKIKELAKKAAEYGKKAVEDYLKGEKKEEGEKYKKEAEKYFEEAKKLAE
B7: design_603_0b98da89-d791-4423-9b2d-fd1b7292da18_1380_dldesign_0_cycle1_af2pred (protein)
chain: GEEVAKVLEKNAEIAREGDAEEAIAALKEAAKELNKYHKLQPYAERLEFLAEELKKNKADPEKAAAIAKYGAELLKKAAEVAK
B8: design_603_0b98da89-d791-4423-9b2d-fd1b7292da18_754_dldesign_0_cycle1_af2pred (protein)
chain: NDEEAKQKLAEAAAKLHEAAALAEYEGDEELAKKAREAAKELKAAAADPSLTAEEKAKLAEEAKKKAEEIIKKVEEK
B9: design_603_0b98da89-d791-4423-9b2d-fd1b7292da18_572_dldesign_0_cycle1_af2pred (protein)
chain: SEKEEYLKKAKEEMEKLKAEILELMKKGNEYLPEASKLMAEMREIGAEAAFYVGPEADELRKKIMGEVLEAAKKYSG
B10: design_603_0b98da89-d791-4423-9b2d-fd1b7292da18_594_dldesign_0_cycle1_af2pred (protein)
chain: SMEEEAKKKLEEVKKEAEKVKKEAEKALKEAKATDKAKGLAAMAKVAAKAHEVRAEGDYYGKYDPEAAKIGKEVMEYVRAKAKEIEA
B11: design_603_0b98da89-d791-4423-9b2d-fd1b7292da18_1163_dldesign_0_cycle1_af2pred (protein)
chain: MEALKEIKELMKKAEEEAKKLAKSMGVEGAKEGLKVAEKYFSSIFDIAIEKLTPEEAKEALDIANKAAKEIKDYIDKAIAEK
B12: design_603_0b98da89-d791-4423-9b2d-fd1b7292da18_1956_dldesign_0_cycle1_af2pred (protein)
chain: VTRAELAALAHEVQEAANEVYFEAKKSKNTEKLQALAREAKALVKQAASADPETALALLKEAQALVDEAKKILEKEKKE
B13: design_603_0b98da89-d791-4423-9b2d-fd1b7292da18_996_dldesign_0_cycle1_af2pred (protein)
chain: SAAEERRKKGLELAEKRYAELEKLAKETEELNPELGKEAKKEAEEAKKYYEKAAEAPDSEVIDYVAKANEKRIKAEKLYKKAK
B14: design_603_0b98da89-d791-4423-9b2d-fd1b7292da18_1249_dldesign_0_cycle1_af2pred (protein)
chain: AEASKQAAKEIAATVRKLGEKVPEAAPLAEEAAKAVEAAAGEAPEKIAAVAIAALKEIGEKVPEATSLANEARAEARGIAHEAKK
B15: design_603_0b98da89-d791-4423-9b2d-fd1b7292da18_819_dldesign_0_cycle1_af2pred (protein)
chain: SAKEKASAALRAVATAAARDAKKRFPKIDKETANEFQKARMYAADPNEVAKGIEHLKAAAAKLGEIGKEYIAAADKVAALL
B16: design_603_0b98da89-d791-4423-9b2d-fd1b7292da18_1363_dldesign_0_cycle1_af2pred (protein)
chain: EEEERKSRQAYGKALSLIELARHAAKADPKAYPLALKYIEKAKELAEEASEELKKEVLEEAEEAEKEVLELGKK
B17: design_603_0b98da89-d791-4423-9b2d-fd1b7292da18_403_dldesign_0_cycle1_af2pred (protein)
chain: AAAAEERAAGLAGRARVLEKSGLRLAKLNPEQGELLAEFLREEAEADPIGAPHFRAAADRLLAEVRKYKE
B18: design_603_0b98da89-d791-4423-9b2d-fd1b7292da18_386_dldesign_0_cycle1_af2pred (protein)
chain: EKEEIIKRAKEAAERMKELAKKDPKYAEDAKKGKEVAEKAIEKAKESDKSLASAEALAESLELAVEYLEKKLKE
B19: design_603_0b98da89-d791-4423-9b2d-fd1b7292da18_227_dldesign_0_cycle1_af2pred (protein)
chain: DKLKEKAEKLKKEVEEEMKKMKKLVKEGKEEEAKAEAKKTKEIAEKAEKAGEEAIEKGDEESKKAGRDALATAERAKQAAKAVIK
B20: design_603_0b98da89-d791-4423-9b2d-fd1b7292da18_1132_dldesign_0_cycle1_af2pred (protein)
chain: EEEASKKAREDADKISKEQKKIKENAKAAKAGTPEEAKAKYEEAKKAAEEIKKIDPDLGTFVLNNIKKWYA
B21: design_603_0b98da89-d791-4423-9b2d-fd1b7292da18_1818_dldesign_0_cycle1_af2pred (protein)
chain: AEEKIKEGEEKAKKFVEKAKELAKEGKYNAALGYVEAAKDVAKEIEKLSEEGKEVGKKIKEEAEKAEKIVKEKEKEKKELEE
B22: design_603_0b98da89-d791-4423-9b2d-fd1b7292da18_2026_dldesign_0_cycle1_af2pred (protein)
chain: SSMKEEEIKEMEKAAKKAAELLDDEEAAKKLLEAVKLAIEDPKEGTKKLREIAKEIGAKGSEEVKKALEEAVHAALRYRAI
B23: design_603_0b98da89-d791-4423-9b2d-fd1b7292da18_215_dldesign_0_cycle1_af2pred (protein)
chain: MTEEEERALVRGAYRAAVEAAKDPANAADYLAKSKALADELIAKGSKKAIASAAFKLEGVAEAAAKDPATAEVAKAANATAKRLNAAL
B24: design_603_0b98da89-d791-4423-9b2d-fd1b7292da18_1486_dldesign_0_cycle1_af2pred (protein)
chain: MSIELLAEAARAAVRIARALGEAEDVETAVAFRDKAIEAAAEDEEMAKKIIAAAKEVEDPATALAAARAALAAVEAFAA
B25: design_603_0b98da89-d791-4423-9b2d-fd1b7292da18_519_dldesign_0_cycle1_af2pred (protein)
chain: AAAQEEARKAAERAAKIMRRRGERTGDLEKAEEAAKRVAAALAEGRAAGSAAMAEALEEFAELEYEKRKEEKKKKEEALE
B26: design_603_0b98da89-d791-4423-9b2d-fd1b7292da18_614_dldesign_0_cycle1_af2pred (protein)
chain: DEYVKKAKEAIKKAKEYVEEAKKYAEKGDIENAIKSVQKAQEEISAAYFYADQALKLDPEKGKKLKEEAEKVKEELEKVKEYIKAK
B27: design_603_0b98da89-d791-4423-9b2d-fd1b7292da18_1699_dldesign_0_cycle1_af2pred (protein)
chain: MTDLEIVEENIKEAREEFARDPRLGLAVARATVSTAKAMSKKSEEGKKALEKAKAFLEELEAEYRARLAAAAAAAAAAE
B28: design_603_0b98da89-d791-4423-9b2d-fd1b7292da18_1094_dldesign_0_cycle1_af2pred (protein)
chain: GKEEAEKKLKEAKEKVEEMEKKAKEIEENAKELSAEEIEKIAEEMRKEGEEAIKKAEEADPEKGKEIRKKASEAVHKIREAIAEAKA
B29: design_603_0b98da89-d791-4423-9b2d-fd1b7292da18_1531_dldesign_0_cycle1_af2pred (protein)
chain: SEAKEEAKKALERLKKVRERAKEEAPLLTPEERKELSELLAKAREYLNLALVSKDEKEAKKYVEKGKEYLEKAEKLIEKAKAKA
B30: design_603_0b98da89-d791-4423-9b2d-fd1b7292da18_1193_dldesign_0_cycle1_af2pred (protein)
chain: GEEEKLKELIKKTEELAEGTEKLAKKVSEKYPEFEEELKKAAEEAKKAAEEAKKNPEKAPEQYKKVNEKNFEVQQLRAEGKYKS
B31: design_603_0b98da89-d791-4423-9b2d-fd1b7292da18_2015_dldesign_0_cycle1_af2pred (protein)
chain: KETAEELLENARKLAEKAGELVGPELLEVMEKMIEAAKKEDGKKEIEELAKEALELAKKAGVPEAAEYIHQAKADAYAANVFRK
B32: design_603_0b98da89-d791-4423-9b2d-fd1b7292da18_2177_dldesign_0_cycle1_af2pred (protein)
chain: MKALEEAEEFAKKMIEEAKKWGEAEADVAKVLGKSLLEAVEKTLKEKNEEAALAVAKEGKEKAKKIMDRIKEDIERAKKS
B33: design_603_0b98da89-d791-4423-9b2d-fd1b7292da18_1535_dldesign_0_cycle1_af2pred (protein)
chain: MEEKYLKEAEKLLEEGKKEIERAGKEEGAEAAKEVGKKYLEKLTEVAKKLSPEKEGEVLLKFKKESMKIIKEAEEREK
B34: design_603_0b98da89-d791-4423-9b2d-fd1b7292da18_1770_dldesign_0_cycle1_af2pred (protein)
chain: DLEEVKKKASELLFKAIDLVSSGEKEEEGEKAIEEAKKILLSYGKEHPEYAKEMEEGAKKVESVYESAKKAAK
B35: design_603_0b98da89-d791-4423-9b2d-fd1b7292da18_450_dldesign_0_cycle1_af2pred (protein)
chain: MKKEEELKAKYKKAKELVEEKYKRAKEVVKNGTVEQGLAAAESLLEFGKHAGKSLEKAGDKEGGKEVKELAEKYYKELKEEAEKKA
B36: design_603_0b98da89-d791-4423-9b2d-fd1b7292da18_1252_dldesign_0_cycle1_af2pred (protein)
chain: AKEVVKKAKAEAKKLGEKAAAAETLEEAKKLVKELRKEAEKQAKEMKKAGAPEKDIKEVLTTAAELGAEALAEVRS
B37: design_603_0b98da89-d791-4423-9b2d-fd1b7292da18_2150_dldesign_0_cycle1_af2pred (protein)
chain: HERFKYAASAETIAEQVEETAKIYGDEELKEAAKKIKEAAKEAEKSEDAEEAKKAYEKAKEIRKKARKELKAKKA
B38: design_603_0b98da89-d791-4423-9b2d-fd1b7292da18_1568_dldesign_0_cycle1_af2pred (protein)
chain: DEELKKEAKEEIKKAAEKGIAAAKAGNILEAQFYAVEAREIGREYAKKIKNKELAKEVKEYAKKQAEKIRAEAAKVLAA

Biological target: VTCN1, Q7Z7D3
Sequence (Q7Z7D3 whole entry): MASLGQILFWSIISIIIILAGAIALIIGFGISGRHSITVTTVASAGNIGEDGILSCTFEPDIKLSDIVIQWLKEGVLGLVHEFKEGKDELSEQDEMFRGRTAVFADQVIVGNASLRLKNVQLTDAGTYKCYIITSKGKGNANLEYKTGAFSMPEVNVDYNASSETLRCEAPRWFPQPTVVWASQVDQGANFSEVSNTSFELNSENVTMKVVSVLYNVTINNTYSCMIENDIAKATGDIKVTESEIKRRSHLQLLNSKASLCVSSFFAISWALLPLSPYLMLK

Binder | binding in a display sort
B1 | not found
B2 | not found
B3 | not found
B4 | not found
B5 | not found
B6 | not found
B7 | not found
B8 | not found
B9 | not found
B10 | not found
B11 | not found
B12 | not found
B13 | not found
B14 | not found
B15 | not found
B16 | not found
B17 | not found
B18 | not found
B19 | not found

Binder | binding in a display sort
B20 | not found
B21 | not found
B22 | not found
B23 | not found
B24 | not found
B25 | not found
B26 | not found
B27 | not found
B28 | not found
B29 | not found
B30 | not found
B31 | not found
B32 | not found
B33 | not found
B34 | not found
B35 | not found
B36 | not found
B37 | not found
B38 | not found
